Test results reported in PubChem BioAssay AID588740 (National Center for Advancing Translational Sciences (NCATS), 2011).
Calls of active or inactive are those of the source. The rule behind the calls is not given here.

Experiment: PC3M Cytotoxicity Assay for Compounds that Inhibit the Perinuclear Compartment: SAR
Details: PC3M-GFP viability, ATPLite luminescence, 24 h
Text: The perinucleolar compartment (PNC) is a non-membrane-bound nuclear subdomain that is associated with but structurally distinct from the nucleolus. The PNC is a heritable trait, in which the number of PNCs per cell in daughter cells often mimics that of their mother cells. The PNC is heterogeneous in shape, is stable through interphase, disassembles during mitosis, and reassembles in early G1. The PNC is concentrated with newly synthesized RNA polymerase III (pol III) RNAs (MRP RNA, RNAse P H1 RNA, hY RNAs[hY1, 2, 5], Alu RNA, and SRP [7SL] RNA) and RNA binding proteins (nucleolin, PTB, CUG-BP, KSRP, Raver1, Raver2, and Rod). […] Extensive in vitro studies have shown that the PNC is unique to tumor cells and preferentially forms in tumor cells derived from solid tissues. Examination of cancer cell lines from various origins and malignant capacities has shown that PNC prevalence correlates with the malignancy of tumors and has the potential to be developed as a pan-cancer prognostic marker. […] Although the PNC is associated with a DNA locus and a handful of components have been identified, much remains to be investigated regarding the structure and function of the PNC and its mechanistic link to cancer. […]
1. […] Luminescencent signal was detected on a Viewlux CCD based imager (PerkinElmer) with a clear filter and a 30 second integration time. […]

Row | Compound | AC50
1 | N=c1c2c(-c3ccccc3)c(-c3ccccc3)n(Cc3ccccc3)c2ncn1C1CCC(O)CC1 (stereo unspecified) | 9.96 µM (active)
